Bioassay records deposited in PubChem BioAssay by Johns Hopkins Ion Channel Center.
Rows were chosen to be rich in hits. Some 1.6% of all compounds tested hit in one or more screens of this group.
KCNQ2 inh = rat KCNQ2 potassium channel inhibitors, primary screen, cell-based, CHO-K1, FluxOR thallium flux, B-score | Potassium voltage-gated channel subfamily KQT member 2 (Rattus norvegicus), O88943 | 20 min; active compounds read low | B-score at 10 µM | hit rate 1.1% among 310,000 | AID 2156, 2009;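 active = fluorescence ratio B-score at most minus 3 library SDs, with starting brightness B-score within 2 library SDs, cut at about -5.5 in these data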
Target sequence (O88943 whole entry, looked up): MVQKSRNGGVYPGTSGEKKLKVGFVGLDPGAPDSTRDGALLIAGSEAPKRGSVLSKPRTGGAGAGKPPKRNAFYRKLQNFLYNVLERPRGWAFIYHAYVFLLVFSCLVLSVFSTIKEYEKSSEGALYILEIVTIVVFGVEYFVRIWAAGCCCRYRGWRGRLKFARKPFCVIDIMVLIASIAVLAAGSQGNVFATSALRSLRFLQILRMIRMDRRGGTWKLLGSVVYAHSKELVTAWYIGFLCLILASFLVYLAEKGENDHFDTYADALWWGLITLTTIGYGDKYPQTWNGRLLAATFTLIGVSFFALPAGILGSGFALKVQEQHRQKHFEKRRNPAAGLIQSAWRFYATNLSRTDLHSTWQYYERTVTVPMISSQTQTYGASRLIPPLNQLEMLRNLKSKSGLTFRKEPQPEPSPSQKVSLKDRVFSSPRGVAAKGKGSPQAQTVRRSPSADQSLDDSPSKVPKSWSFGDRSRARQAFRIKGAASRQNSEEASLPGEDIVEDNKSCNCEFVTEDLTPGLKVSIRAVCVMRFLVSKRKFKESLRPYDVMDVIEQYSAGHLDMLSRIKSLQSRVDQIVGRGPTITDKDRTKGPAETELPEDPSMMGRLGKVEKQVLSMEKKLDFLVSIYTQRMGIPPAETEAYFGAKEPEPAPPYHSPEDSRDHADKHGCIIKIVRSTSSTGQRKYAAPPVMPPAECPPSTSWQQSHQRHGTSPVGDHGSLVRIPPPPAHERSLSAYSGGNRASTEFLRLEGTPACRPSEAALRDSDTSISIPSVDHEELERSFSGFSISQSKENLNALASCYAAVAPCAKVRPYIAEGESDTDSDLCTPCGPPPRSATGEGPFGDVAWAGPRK
KCNQ2 pot = potentiators of rat KCNQ2 potassium channel. Potassium voltage-gated channel subfamily KQT member 2 (Rattus norvegicus), O88943. CHO-K1 KCNQ2, FluxOR thallium flux fluorescence; active compounds read high. B-score at 10 µM. hit rate 0.54% among 310,000;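 active = fluorescence ratio B-score at least 3 SD of library B-scores, with initial fluorescence B-score within 3 of them, cut at about 5.3 in these data; same plate scores as AID 2156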;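 also: B-score of peak minus minimum over baseline fluorescence ratio after K+ and Tl+ stimulus; positive B-score means potentiation of KCNQ2 with more thallium influx and brighter signal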
An asterisk follows results filed as active; i = inactive; . = no result shown.

SMILES	KCNQ2 inh	KCNQ2 pot
CCCOc1ccc(/C(O)=C2\C(=O)C(=O)N(c3ccccn3)C2c2ccccc2F)cc1C (centres undefined)	i	0.94
CCOC(=O)C1(CCc2ccccc2)CCN(Cc2cccc3nccnc23)CC1	-5.9*	-5.9
O=C(CSc1nnc(-c2ccc(Cl)cc2)n1Cc1ccco1)NCc1ccc2c(c1)OCO2	-5.9*	-5.9
CC(C)NC(=O)C(c1ccc(F)cc1)N(C(=O)CCC(=O)Nc1ccccn1)c1cccc(F)c1 (centres undefined)	i	.
CC(C)[C@@H]1CC[C@@H](C)c2c(-c3ccccc3)n[nH]c21	-7.2*	-7.2
FC(F)(F)c1cccc(Cn2c3[n+](c4ccc(C(F)(F)F)cc42)CCCCC3)c1	i	.
Cc1ccc2c(c1)-c1c(cnn1CC(=O)N1CCCN(Cc3ccccc3F)C1)CO2	-8.2*	-8.2
COc1ccc(NC(=O)CN(C)C(=O)c2ccccc2CCc2ccccc2)cc1	i	.
CC(C)CC(NC(=O)OC(C)(C)C)C(=O)O (centres undefined)	i	.
O=C(c1cc2n(n1)C(C(F)(F)F)CC(c1ccc(F)cc1)N2)N1CCCC1 (centres undefined)	i	.
O=C(NC1CCCC1)c1ccc2c(c1)N(Cc1ccc(F)cc1)CCS2	-6.4*	-6.4
CCCn1c(SC(C)C(=O)N2CCOCC2)nc2ccc(Br)cc2c1=O (centres undefined)	i	0.24
Cc1ccc(C2(CCNC(C)c3cccs3)CCOC(C(C)C)C2)cc1 (centres undefined)	i	.
C/C(=C/c1ccccc1)C(=O)N1CCN(c2ccccc2F)CC1	i	.
O=C(NCC1CCCN(Cc2ccc3c(c2)OCCO3)C1)c1ccc2c(c1)OCO2 (centres undefined)	i	0.77
Cc1ccc(SC[C@H](C)CN2CC[C@H](NC(=O)OCc3ccccc3)CCC2=O)cc1	i	.
CCN(CC)CC#CCOC(c1ccccc1)c1ccccc1	i	.
COc1ccccc1-c1nnc(SCC(=O)Nc2ccc(S(N)(=O)=O)cc2)n1N	i	0.29
Cc1cc(C)c2sc(N(CCN(C)C)C(=O)c3ccc4ccccc4c3)nc2c1	-5.9*	-5.9
Cc1cc(S(=O)(=O)Nc2ccc(C(=O)NCc3ccncc3)cc2)ccc1F	i	1
CCOc1ccc(NC(=O)CN(C)C(=O)c2ccc3c(c2)C(=O)N(CCC(C)C)C3=O)cc1OCC	i	.
O=C(Nc1ccccc1C(=O)NC(Cc1ccccc1)C(=O)O)c1ccccc1 (centres undefined)	i	.
COc1ccc(C2CC(=O)c3cnc(Nc4cc(C)cc(C)c4)nc3C2)cc1 (centres undefined)	-5.9*	-5.9
O=C(CN1C(=O)C2CCCCC2C1=O)Nc1nc2ccc(F)cc2s1 (centres undefined)	-6.2*	-6.2
O=C(CSc1nnc(-c2ccc3c(c2)OCO3)o1)Nc1ncc(C(F)(F)F)cc1Cl	i	1.6
SMILES	KCNQ2 inh	KCNQ2 pot
Nc1nc2ccccc2n1CCOc1ccc(Cl)cc1	i	2.5
C=CCn1c(SCc2ccc3c(c2)OCO3)nc2scc(-c3ccco3)c2c1=O	-6.1*	-6.1
CCOC(=O)C(C)Sc1nnc(-c2ccccc2O)n1-c1ccc(C)cc1 (centres undefined)	i	0.29
CCOC(=O)N1CCN(S(=O)(=O)/C=C/c2ccccc2)CC1	i	0.73
COc1ccc(C(=O)NCc2nnc(SCC(=O)Nc3cc(C)on3)o2)cc1OC	i	.
CCCN1CCN(CC(=O)Nc2nncs2)CC1	i	0.02
COc1cc(NS(=O)(=O)c2c(C)oc3c(F)c(F)c(F)c(F)c23)cc(OC)c1OC	-6.7*	-6.7
C=CSc1sc(Cl)c(N(CC)CC)c1[N+](=O)[O-]	i	.
O=C1CCC(=O)N1c1ccc(NC2CCN(Cc3ccccc3)CC2)c([N+](=O)[O-])c1	i	.
CCCCCOC(=O)Cn1c(=O)oc2ccccc21	i	.
Cn1nc(C(F)(F)F)c(/C=N/OC(=O)c2ccccc2Cl)c1SCc1ccccc1Cl	-6*	-6
CC1=C(C(=O)NCc2ccco2)C2(CCC(C)CC2)OC1=O (centres undefined)	i	0.4
Cc1ccc(S(=O)(=O)Oc2ccc(/C=C3/N=C(c4ccccc4)OC3=O)cc2)cc1	-7.4*	-7.4
C/C(=N\OCc1nc2ccccc2c(=O)n1/N=C/c1cc([N+](=O)[O-])ccc1O)c1ccccc1	i	2.1
COc1cccc(CN(Cc2ccco2)C(c2ccc(F)cc2)c2nnnn2C(C)(C)C)c1 (centres undefined)	-6.1*	-6.1
Cc1cccc(CCN(C(=O)c2csnn2)C(C(=O)NC2CCCC2)c2ccco2)c1 (centres undefined)	i	0.77
CC(C)(C)NC(=O)C12CC3CC(CC(Cl)(C3)C1)C2	i	2.4
CCOC(=O)N1C(=O)[C@](CC)(c2ccccc2)N1C(=O)OCC	i	0.2
Cc1cc(Oc2ccccc2)nc(SCC(=O)Nc2ccccc2)n1	i	.
O=C(Cn1nnc(-c2cccs2)n1)Nc1ccccc1C(F)(F)F	i	.
Cn1c(=O)[nH]c(=O)c2c1nc([N+](=O)[O-])n2Cc1ccccc1	-6.2*	-6.2
CN(Cc1ccccc1)C(=O)COc1ccc(C(C)(C)C)cc1	-5.6*	-5.6
Cc1ccc(C)c(C2=NNC(=O)CC2)c1	i	0.39
CCOC(=O)C1CCN(C(=O)c2ccc3c(=O)n4nc(Nc5cc(C)ccc5C)sc4nc3c2)CC1	-5.8*	-5.8
O=C(CSC1CCCCC1)Nc1ccccc1Br	i	6.9*
SMILES	KCNQ2 inh	KCNQ2 pot
O=C(Nc1ccc([N+](=O)[O-])cn1)c1cc(-c2cccc(Br)c2)nc2ccccc12	i	.
Cc1cccc(C)c1Nc1nnc(SC(C)C(=O)Nc2c(C)n(C)n(-c3ccccc3)c2=O)s1 (centres undefined)	i	0.02
O=C(/C(=C/c1ccc(Cl)cc1)c1nc2ccccc2[nH]1)c1cccs1	-6.3*	-6.3
O=C(NNC1=C(C(=O)C(F)(F)F)CCC1)c1cccc(O)c1	i	4.4
O=c1[nH]c(C2CCCN(S(=O)(=O)c3ccccc3)C2)nc2c1nnn2Cc1ccc(OC(F)(F)F)cc1 (centres undefined)	i	0.06
CCn1c(SCC(=O)c2ccccc2)nc2ccccc2c1=O	i	0.74
CC(C)(C)C(=O)c1no[n+]([O-])c1/C(=N/O)C(C)(C)C	-7*	-7
N#C/C(=C\c1cc(Cl)cc(Cl)c1O)C(=O)NC1CCCCC1	-5.7*	-5.7
Cc1ccc2cc(C(c3nnnn3C3CCCC3)N3CCN(c4ccc(F)cc4)CC3)c(=O)[nH]c2c1 (centres undefined)	i	.
Cn1c(CSc2ncccn2)nnc1SCC(=O)N1CCCCCC1	i	0.82
Cc1nc2ccccc2nc1N1CCC(C)CC1	i	0.87
CC1CC(C)(C)N(C(=O)CSc2ccc(-c3ccc(F)cc3)nn2)c2ccccc21 (centres undefined)	-5.7*	-5.7
COc1ccccc1C(CC(=O)Nc1ccc(Cl)cc1)c1ccc(OC(C)C)cc1 (centres undefined)	i	.
COc1ccccc1C1(CC(=O)Nc2nccs2)CCOC(C(C)C)C1 (centres undefined)	i	.
COc1cc(C(=O)NC(C)Cc2ccccn2)ccc1OC1CCN(C(C)=O)CC1 (centres undefined)	i	.
Cc1ccc(Cl)cc1N1CCN(C(=O)C2(S(=O)(=O)c3ccc(Cl)cc3)CC2)CC1	-6.2*	-6.2
Cc1ccc(-c2cc(C(=O)O)c3cc(Br)ccc3n2)o1	i	1.7
O=C(Cn1c(=O)c2cccn2c2cccnc21)N1CCN(c2ccc(Cl)cc2)CC1	-7.6*	-7.6
O=C(NC(Cc1ccccc1)c1ccc2c(c1)OCCCO2)c1ccccc1F (centres undefined)	i	.
Cc1cnc(C(=O)NC2CC(C)(C)Cc3c2cnn3-c2cccc(F)c2)cn1 (centres undefined)	i	.
